# According to PubChem BioAssay (EPA / NIEHS):
# Results filed as inconclusive are left out. Activity calls are given as the source filed them. The calls were made as follows, unless noted: active = hit-call score of the fitted dose curve at least 0.9, where 1 is the maximum; inactive = score below 0.9.
# Tested on: not listed separately
# Experiment: VALA_MIGHUV2_WoundArea: VALA Sciences human Umbilical Vein Endothelial Cell Migration (MIGHUV) Assay, Area of Scratch Wound after Recovery (AID 2284316; active = hit-call score of the fitted dose curve at least 0.9, where 1 is the maximum)
# Conditions: not given
# Method in brief: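 HUVEC seeded at 9000 cells/well, scratched after 24 h; test chemical added within 30 min, 6-point concentration response in triplicate (0.1% DMSO vehicle). After 24 h wound recovery, cells fixed and Hoechst-stained nuclei in wound area imaged; Cytochalasin D reference control.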
SMILES,outcome,AC50
COC(=O)[C@H]1[C@H]2C[C@@H]3c4[nH]c5cc(OC)ccc5c4CCN3C[C@H]2C[C@@H](OC(=O)c2cc(OC)c(OC)c(OC)c2)[C@@H]1OC,inactive,
O=C1OC(c2ccc(O)cc2)(c2ccc(O)cc2)c2ccccc21,inactive,
Cc1ccc(-c2cc(C(F)(F)F)nn2-c2ccc(S(N)(=O)=O)cc2)cc1,inactive,
Nc1nc(Cl)nc2c1ncn2[C@H]1C[C@H](O)[C@@H](CO)O1,,28.9 µM (active)

# Tested on: IYD (gene 389434)
# Experiment: CCTE_GLTED_hIYD: CCTE's human Iodotyrosine Deiodinase (xIYD) Inhibition Assay, Great Lakes Toxicology and Ecology Division (GLTED) Lab (AID 2284317; active = hit-call score of the fitted dose curve at least 0.9, where 1 is the maximum;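 also: cell-free human IYD enzyme made in baculovirus insect cells; iodide freed from monoiodotyrosine measured by cerium arsenite color change at 420 nm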)
# Conditions: not given
# Method in brief: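 hIYD: baculovirus-expressed human IYD deiodinated monoiodotyrosine for 3 h with test chemical; free iodide was measured by Sandell-Kolthoff absorbance at 420 nm and normalized to MNT and DMSO/NaOH controls.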
SMILES,AC50,outcome
Cc1c(C)c2c(c(C)c1O)CCC(C)(COc1ccc(CC3SC(=O)NC3=O)cc1)O2 (stereo unspecified),94.7 µM (active),
S=c1[nH]c2ccccc2s1,,inactive
O=Cc1ccccc1C=O,60.2 µM (active),
CCN(CC)CCOc1ccc(C(=C(Cl)c2ccccc2)c2ccccc2)cc1,16 µM (active),
CCCCCCCCCCCCCCOS(=O)(=O)O,29.6 µM (active),

# Tested on: not listed separately
# Experiment: CCTE_Deisenroth_5AR_NBTE_donor: CCTE's 5alpha-reductase NanoBRET Target Engagement Assay […], Deisenroth Lab (AID 2284319)
# Conditions: actives raise or lower the signal
# Method in brief: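 In this secondary endpoint, donor luminescence from SRD5A2-NanoLuc in transfected HEK293T flags artifacts. Test chemical (10 nM - 29.9 uM) is present five hours, tracer the last two; mock-tracer wells run plate-matched; data fitted bidirectionally against DMSO.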
SMILES,outcome,AC50
C/C=C/C=C/C(=O)O,inactive,
O=C1c2c(O)cccc2Cc2cccc(O)c21,inactive,
O=C1OC(c2ccc(O)cc2)(c2ccc(O)cc2)c2ccccc21,inactive,
O=C(O)c1[nH]n(-c2ccc(S(=O)(=O)O)cc2)c(=O)c1N=Nc1ccc(S(=O)(=O)O)cc1,,35 µM (active)
Cc1c(C)c2c(c(C)c1O)CCC(C)(COc1ccc(CC3SC(=O)NC3=O)cc1)O2 (stereo unspecified),inactive,
CCCCC(CC)COC(=O)CCCCCCCC(=O)OCC(CC)CCCC (stereo unspecified),inactive,
CCN(CC)CCOc1ccc(C(=C(Cl)c2ccccc2)c2ccccc2)cc1,inactive,
CCCCCCCCCCCCCCOS(=O)(=O)O,inactive,

# Tested on: not listed separately
# Experiment: CCTE_Deisenroth_5AR_NBTE_acceptor: CCTE's 5alpha-reductase NanoBRET Target Engagement Assay - Autofluorescence Screen, Deisenroth Lab (AID 2284321);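 also: compound fluorescence in the acceptor channel under 460 nm excitation flags autofluorescence artifacts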
# Conditions: actives raise or lower the signal
# Method in brief: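 Acceptor fluorescence intensity was read as an artifact-detection endpoint. Test chemicals at an assumed nominal 100 uM were excited at 460 nm across three independent runs. Activity was fitted bidirectionally against DMSO.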
row,SMILES,outcome
1,C/C=C/C=C/C(=O)O,inactive
2,O=C1c2c(O)cccc2Cc2cccc(O)c21,inactive
3,O=C1OC(c2ccc(O)cc2)(c2ccc(O)cc2)c2ccccc21,inactive
4,O=C(O)c1[nH]n(-c2ccc(S(=O)(=O)O)cc2)c(=O)c1N=Nc1ccc(S(=O)(=O)O)cc1,inactive
5,Cc1c(C)c2c(c(C)c1O)CCC(C)(COc1ccc(CC3SC(=O)NC3=O)cc1)O2 (stereo unspecified),inactive
6,CCCCC(CC)COC(=O)CCCCCCCC(=O)OCC(CC)CCCC (stereo unspecified),inactive
7,CCN(CC)CCOc1ccc(C(=C(Cl)c2ccccc2)c2ccccc2)cc1,inactive
8,CCCCCCCCCCCCCCOS(=O)(=O)O,inactive

# Tested on: SRD5A2 (gene 6716)
# Experiment: CCTE_Deisenroth_5AR_NBTE_ratio: CCTE's 5alpha-reductase NanoBRET Target Engagement Assay - Ratio, Deisenroth Lab (AID 2284322)
# Conditions: actives raise or lower the signal
# Method in brief: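 HEK293T transiently expressing SRD5A2-NanoLuc; cells exposed to chemical (8-point, 10 nM - 29.9 uM) for 5 h total, testosterone tracer added for final 2 h. NanoBRET acceptor/donor ratio (650/460 nm), bidirectional fit vs DMSO.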
SMILES,outcome,AC50
C/C=C/C=C/C(=O)O,inactive,
O=C1c2c(O)cccc2Cc2cccc(O)c21,,75.5 µM (active)
O=C1OC(c2ccc(O)cc2)(c2ccc(O)cc2)c2ccccc21,,50 µM (active)
O=C(O)c1[nH]n(-c2ccc(S(=O)(=O)O)cc2)c(=O)c1N=Nc1ccc(S(=O)(=O)O)cc1,,57.5 µM (active)
Cc1c(C)c2c(c(C)c1O)CCC(C)(COc1ccc(CC3SC(=O)NC3=O)cc1)O2 (stereo unspecified),,29.7 µM (active)
CCCCC(CC)COC(=O)CCCCCCCC(=O)OCC(CC)CCCC (stereo unspecified),inactive,
CCN(CC)CCOc1ccc(C(=C(Cl)c2ccccc2)c2ccccc2)cc1,inactive,
CCCCCCCCCCCCCCOS(=O)(=O)O,,26.1 µM (active)

# Tested on: not listed separately
# Experiment: VALA_TUBHUV_Antagonist_TubuleLength: VALA Sciences human Umbilical Vein Endothelial Tubule Formation (TUBHUV) Antagonism Assay (AID 2284325; active = hit-call score of the fitted dose curve at least 0.9, where 1 is the maximum)
# Conditions: not given
# Method in brief: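 HUVEC–HDF co-culture (1:3) pre-grown 3 days with 10 ng/ml VEGF, then 3 days with compound plus VEGF. Fixed, nuclear and CD31 stained; total tubule length by imaging versus 0.1% DMSO; suramin 100 uM positive control.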
row,SMILES,AC50
1,CCCCC(CC)COP(=O)(OCC(CC)CCCC)OCC(CC)CCCC (stereo unspecified),10 µM (active)
2,COC(=O)[C@H]1[C@H]2C[C@@H]3c4[nH]c5cc(OC)ccc5c4CCN3C[C@H]2C[C@@H](OC(=O)c2cc(OC)c(OC)c(OC)c2)[C@@H]1OC,84.3 µM (active)
3,O=C1OC(c2ccc(O)cc2)(c2ccc(O)cc2)c2ccccc21,50 µM (active)
4,Nc1nc(Cl)nc2c1ncn2[C@H]1C[C@H](O)[C@@H](CO)O1,0.703 µM (active)

# Tested on: not listed separately
# Experiment: TAMU_PeakParms_SingleDonor1434_Asystole: Texas A&M University (TAMU) 1.5-hr Human Induced Pluripotent Stem Cell (iPSC)-derived Cardiomyocytes Calcium (Ca+2) Flux Assay for Cardiotoxicity: Asystole (quiescence of beating) (AID 2284328; active = hit-call score of the fitted dose curve at least 0.9, where 1 is the maximum)
# Conditions: not given
# Method in brief: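 Donor 1434 iPSC-cardiomyocytes exposed 90 min at 37C, 5% CO2, to 0.2, 1, 10 and 100 uM in 0.5% DMSO. Ca2+ dye fluorescence gave average peak frequency; POD is EC95, a 95% beat-rate drop versus controls.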
row,SMILES,outcome
1,CCc1nc(N)nc(N)c1-c1ccc(Cl)cc1,inactive
2,O=C(O)CC(O)(CC(=O)O)C(=O)O,inactive
3,COC(=O)[C@H]1[C@H]2C[C@@H]3c4[nH]c5cc(OC)ccc5c4CCN3C[C@H]2C[C@@H](OC(=O)c2cc(OC)c(OC)c(OC)c2)[C@@H]1OC,inactive
4,Nc1nc(=S)c2[nH]cnc2[nH]1,inactive
